The values that follow come from the supplement of paper PMC10127200.

Each structure is given as a SMILES string. Counter-ions that a name gives are not always drawn.

The assay has as its system HEPG2. Description: Euclidean distance of Cell Painting phenotypic profile (signed KS, 77 features) to DMSO centroid (dimensionless distance); 5 or 10 uM (library dependent); higher = stronger phenotypic change vs DMSO (phenoactivity). As to conditions: 48 h. An outline of the steps:
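Five cancer lines, together with a healthy fibroblast line, received library compounds for 48 h at a library-dependent 10 or 5 uM and 0.1% DMSO final. Harmony then derived 77 features from confocal 20X images (9 fields/well) of the stained cells, scoring each as a signed Kolmogorov-Smirnov statistic against same-plate vehicle wells. After plate-position correction, correlation weighting and replicate averaging at the top dose, phenoactivity was taken as each profile's Euclidean distance to the median vehicle profile.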
`CC/C(=C(\c1ccc(O)cc1)c1ccc(OCCNC)cc1)c1ccccc1` [Endoxifen HCl] showed an Euclidean distance of 4.86. For `CNC[C@H](O)c1cccc(O)c1` [Phenylephrine HCl] the value was 0.549. Consider `COc1cc2c(cc1OC)C(=O)C(CC1CCN(Cc3ccccc3)CC1)C2` (configuration not stated) [Donepezil], for which the Euclidean distance was 1.27.

`COc1ccc(-c2nc(N3CCOCC3)c3sc(CN(C)c4ncc(C(=O)NO)cn4)cc3n2)cn1` showed an Euclidean distance of 4.2. For `CCCc1nc(C(C)(C)O)c(C(=O)O)n1Cc1ccc(-c2ccccc2-c2nnn[nH]2)cc1` [Olmesartan] the value was 0.353; for `O=C1C[C@@H](c2ccc(O)cc2)Oc2cc(O)cc(O)c21` [Naringenin], 0.936; for `CC[C@@]1(O)C(=O)OCc2c1cc1n(c2=O)Cc2cc3c(CN(C)C)c(O)ccc3nc2-1` [Topotecan], 3.31.
